Source: PubChem BioAssay (National Center for Advancing Translational Sciences (NCATS))
TDP1 cell noCPT: qHTS for Inhibitors of human tyrosyl-DNA phosphodiesterase 1 (TDP1): qHTS in cells in absence of CPT; DT40 Tdp1-/- hTDP1 cells, no CPT, ATP luminescence, 48 h; Potency, µM (top dose mostly 46.2 µM), for inactives: at the highest dose activity change, negative = growth inhibition, usual class: inhibitors; 15% of 420,000 active; AID 686978, 2013; further: nearly all actives have a fitted effect of over 55% in size
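Seeded 400 DT40-hTDP1 cells/well (vehicle DMSO, no 20 nM CPT); pinned compounds; ≥48 hr at 37 °C; CellTiter-Glo luminescence as viability measure.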
TDP1 block: TDP1 (human) enzyme inhibition | AID 485290 | Potency, µM (series often up to 130 µM), for the others: at the highest dose activity change, negative = inhibition, hits mostly inhibitors | Q9NUW8 | 0.28% of 350,000 active | recombinant TDP1, AlphaScreen DNA substrate cleavage; further: nearly all actives have a fitted effect of over 40% in size
Target sequence (Q9NUW8 whole entry, looked up): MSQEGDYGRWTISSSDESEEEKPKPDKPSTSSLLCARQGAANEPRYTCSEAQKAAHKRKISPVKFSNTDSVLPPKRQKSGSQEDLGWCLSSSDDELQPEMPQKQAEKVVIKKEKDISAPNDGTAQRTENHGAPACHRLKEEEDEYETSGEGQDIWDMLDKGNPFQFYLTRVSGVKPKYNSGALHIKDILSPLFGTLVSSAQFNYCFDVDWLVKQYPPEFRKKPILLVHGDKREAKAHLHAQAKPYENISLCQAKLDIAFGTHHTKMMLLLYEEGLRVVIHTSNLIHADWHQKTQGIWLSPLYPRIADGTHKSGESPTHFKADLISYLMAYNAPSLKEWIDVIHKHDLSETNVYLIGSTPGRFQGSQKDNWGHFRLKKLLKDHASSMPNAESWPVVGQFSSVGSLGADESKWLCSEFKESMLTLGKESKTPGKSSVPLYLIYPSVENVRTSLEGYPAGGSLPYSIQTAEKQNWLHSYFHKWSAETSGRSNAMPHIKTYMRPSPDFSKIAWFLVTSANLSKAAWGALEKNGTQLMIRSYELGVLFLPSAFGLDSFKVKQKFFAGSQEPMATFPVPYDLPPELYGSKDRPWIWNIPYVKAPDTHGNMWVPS
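Tdp1 1 nM final; 15 min RT w/ cpd; substrate 15 nM, 5 min; beads 10 ug/ml, 10 min; AlphaScreen read. Neg ctrl: no enzyme.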
TDP1 cell CPT: growth inhibition of DT40 Tdp1-/-;hTDP1 cells with camptothecin (screen for TDP1 inhibitors); chicken DT40 Tdp1-/-;hTDP1 cells + 20 nM CPT, ATP luminescence, 48 h; Potency, µM (top dose mostly 46.2 µM), for inactives: top-dose activity change, negative = growth inhibition, actives largely listed as inhibitors; 12% of 420,000 active; further: nearly all actives have a fitted effect of over 55% in size
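Cell growth measured by CellTiter-Glo luminescence after a minimum 48 h, 37 C compound exposure with 20 nM CPT in Tdp1-knockout DT40 cells stably expressing hTDP1, seeded 400/well; qHTS titration format.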
RORgamma inh: inhibitors of mouse ROR gamma transcriptional activity | P51450 | Drosophila S2 Gal4-RORgamma UAS-luciferase reporter, 20 h | Potency, µM (doses to about 53.6 µM), without a hit: at the top dose activity change, negative = inhibition, actives largely listed as inhibitors | 5.4% of 310,000 active | AID 2551; further: nearly all actives have a fitted effect of over 60% in size
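Drosophila S2 cells stably expressing Gal4-DBD/mouse RORγ fusion under metallothionein promoter plus UAS-luciferase; compound 1 h, then 700 uM CuSO4 induction for 20 h at ambient temperature; inhibition read as reduced luminescence.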
Gal4-VP16 FLuc: inhibits Gal4-VP16 luciferase reporter, ROR gamma counter-screen; Drosophila S2 Gal4-VP16 UAS-luciferase, luminescence, 20 h; Potency, µM (series often up to 53.6 µM), for the others: at the top dose activity, negative = inhibition, actives largely listed as inhibitors; 3.5% of 310,000 active; AID 2546;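 further: Gal4-VP16 expression switched on by copper sulfate through the metallothionein promoter; nearly all actives have a fitted effect of over 50% in size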
* = called active by the depositor; ? = inconclusive; / = not tested or not shown; [ ] = dose if it differs, or a comment. An excerpt weighted towards active compounds, which were near 19% of everything screened. The call rests on the fitted dose curve; in most records, active means well fitted curve in the direction sought with a large enough effect; inconclusive means small, poorly fitted or top-dose-only effect, or another doubt; inactive means no such curve, though single readings can be large; an effect the other way counts as inactive or inconclusive. On the % scale 0 is the no-effect control and ±100 the full control effect; potency means the concentration at half of the fitted maximal effect.

SMILES	TDP1 cell noCPT	TDP1 block	TDP1 cell CPT	RORgamma inh	Gal4-VP16 FLuc
O=C(Nc1nc2cc3c(cc2s1)OCCO3)C1=COCCO1	?	6%	23µM*	1µM*	2.2µM*
CCc1ccc(NC(=O)CCn2c(=O)c3cccn3c3ccccc32)cc1	18µM*	6%	23µM*	?	-3%
Cc1cc(C)c2sc(NC(=O)C3=COCCO3)nc2c1	-15%	7%	-11%	0.79µM*	5.6µM*
Cc1ccc2sc(N3CCN(C(=O)C4=COCCO4)CC3)nc2c1C	?	0%	-28%	/	/
Cc1ccc(S(=O)(=O)N2CCCCC2)cc1NC(=O)Cn1ccsc1=N	?	4%	?	31%	1%
COc1ccc(N2CCN(CCCNC(=O)C3CCC(CNc4nc(=S)[nH]c5ccccc45)CC3)CC2)cc1 (stereo not drawn)	23µM*	8%	?	24%	-7%
CCn1cc(S(=O)(=O)CC(=O)Nc2cccc(C)c2)c2ccccc21	-20%	/	4%	20%	-3%
CS(=O)(=O)c1ccc(Cl)c(NC(=O)CCNC(=O)c2ccco2)c1	2%	4%	5%	-3%	1%
COc1ccc(OC)c(N(CC(=O)NC2CC3CCC2C3)S(=O)(=O)c2ccccc2)c1 (stereo not drawn)	?	/	?	10%	-3%
CCOc1ccc(NC(=O)CN(C)C(=O)c2cc(-c3ccncc3)nc3ccccc23)cc1OCC	16µM*	-7%[0.505 µM]	?	/	/
Cc1ccc(NC(=O)C2CCCN(S(=O)(=O)c3ccc(C)cc3)C2)cc1 (stereo not drawn)	16µM*	2%	16µM*	/	/
CCc1ccc2occ(CC(=O)Nc3ccc(C)c(C)c3)c2c1	13µM*	-7%	?	/	/
Cc1[nH]c2ccc(-c3n[nH]c(=S)n3C)cc2c1C	-16%	9%	-13%	11µM*	?
O=C(Nc1cccc2c1CCCC2)c1ccccc1Cl	-8%	2%	7%	1%	-10%
CCOC(=O)C1=C[C@@H](CC)N(S(=O)(=O)c2ccc(C)cc2)[C@H]1c1cccc(Cl)c1	21µM*	/	?	/	/
CCCCN1CN(Cc2ccco2)CNC1=S	2%	3%	12%	13µM*	?
O=C(NCCc1ccccc1)C1CCN(Cc2cc3ccccc3n2Cc2cccc(Cl)c2)CC1	21µM*	4%	?	/	/
Cc1ccc2nc(SCC(=O)N3CCOCC3)[nH]c2c1	-6%	-1%	4%	-44%	?
COc1ccc(/C=N/NC(=O)C(=O)/C=C2\NC3(CCCC3)Cc3ccccc32)cc1	?	3%	?	25%	-5%
CN1CCN(C(=O)c2ccccc2[N+](=O)[O-])CC1	-1%	/	22%	-27%	4%
COc1ccc(S(=O)(=O)N(C)CC(=O)Nc2ccccc2C(F)(F)F)cc1Cl	-8%	4%	?	4%	-6%
CC1(C)N=C(N)N=C(N)N1c1ccc(OCCCOc2ccccc2)c(Cl)c1	2.3µM*	7%	1.8µM*	31%	-11%
Cc1ccc(CNC(=O)c2cc(COc3c(F)cccc3F)on2)s1	-29%	-1%	-23%	39%	3%
COC(=O)c1cc(S(=O)(=O)N2CCC(c3cc(OC)ccc3OC)C2)c[nH]1 (stereo not drawn)	?	2%	13µM*	32%	?
CC(C)(C)OC(=O)N1CCC(c2c(C(=O)O)cnn2-c2ccc(Cl)cc2)CC1	-15%	1%	-12%	28%	-3%
CCc1nnc(NC(=O)c2c(-c3ccccc3)noc2C)s1	-7%	/	-22%	?	3%
Cc1cc(=O)oc2c3c(cc(OCC(=O)NCc4ccco4)c12)OC(C)(C)CC3	?	/	?	32%	4%
CN1CCN(c2ccc(S(=O)(=O)N3CCOCC3)cc2NC(=O)C2CCCCC2)CC1	1%	/	0%	/	/
CCN(CC(=O)Nc1ccc(NC(C)=O)cc1)CC(=O)Nc1cccc2ccccc12	?	/	-9%	/	/
